Laboratory results taken from PubChem BioAssay (NCATS).
Records with an inconclusive call do not appear. Entries that show only a call come without a potency. Unmarked numbers belong to inactive results. Activity calls are given as the source filed them. The call rests on the fitted dose curve; in most records, active means well fitted inhibition curve with a large enough effect; inconclusive means small, poorly fitted or top-dose-only effect; inactive means no such curve, though single readings can be large or run the other way.

What was measured:
[1] = tested on: Zika virus NS2B-NS3 protease (unlinked complex); experiment: Primary screen GU Rhodamine qHTS for Zika virus inhibitors: Unlinked NS2B-NS3 protease assay (AID 1347159); further: nearly all actives have a fitted effect of over 60% in size
How it was run: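 Noncovalent NS2B hydrophilic domain–NS3 protease domain complex (25 nM) preincubated 15 min at room temperature with compounds (up to 114 microM) in 10 mM Tris-HCl pH 8.0, 0.01% Tween 20; 1.5 microM Rhodamine110 substrate added, fluorescence change over 15 min fitted to Hill equation.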

[2] = tested on: Zika virus NS2B-NS3 protease (linked construct); experiment: Primary screen NINDS Rhodamine qHTS for Zika virus inhibitors (AID 1347160); further: nearly all actives have a fitted effect of over 55% in size
How it was run: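 Purified linked NS2B-NS3 protease (NS2B hydrophilic domain joined to NS3 protease by flexible linker), 25 nM in 10 mM Tris-HCl pH 8.0, 0.01% Tween 20. Compounds titrated, 15 min preincubation at room temperature; 1.5 microM Rhodamine110 substrate, FITC fluorescence change over 15 min.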

SMILES | Potency [1] | Potency [2] | activity change, negative = inhibition [1] | activity change, negative = inhibition [2]
Nc1nc2c(cnn2CCCc2ccc(O)cc2)c2nc(-c3ccco3)nn12 | inactive | inactive |  | 
Cc1nnc(-c2ccc(-c3ccc(C(=O)Nc4ccc(O)c(N5CCN(C)CC5)c4)cc3)c(C)c2)o1 | inactive | inactive |  | 
COc1cc(F)c(F)c(Nc2ccc(I)cc2F)c1NS(=O)(=O)C1(CC(O)CO)CC1 (configuration not stated) | inactive | inactive |  | 
O=C(C(Cc1cccc(C(F)(F)F)c1)NS(=O)(=O)c1cc(F)c2c(c1)CCNC2)N1CCCC1 (configuration not stated) | inactive | inactive |  | 
c1ccc(-c2ccc(CNc3nc(-c4ccccn4)nnc3-c3ccccc3)cc2)cc1 | inactive | inactive |  | 
Cc1nc(NC(=O)N2CCC[C@H]2C(N)=O)sc1-c1ccnc(C(C)(C)C(F)(F)F)c1 | inactive | inactive |  | 
Cn1cc(-c2ccc3c(c2)CCN3C(=O)Cc2cccc(C(F)(F)F)c2)c2c(N)ncnc21 | inactive | inactive |  | 
CC1(C)C2CCC(CO[C@@H]3O[C@H](CO[C@@H]4OC[C@](O)(CO)[C@H]4O)[C@@H](O)[C@H](O)[C@H]3O)C1C2 (some centres not stated) | inactive | inactive |  | 
O[C@@](Cc1ncc(CC2(C(F)(F)F)CC2)[nH]1)(c1ccc(-n2cccn2)cc1)C(F)(F)F | inactive | inactive |  | 
C=CC(=O)N1CC(N2CCN(C(=O)CNc3cc(C4CC4)c(Cl)cc3O)CC2)C1 | inactive | inactive |  | 
C=C[C@]1(C)C[C@H](O)[C@H]2C(=C)C(=O)O[C@@H]2[C@H]1C(=C)CO | inactive | inactive |  | 
Oc1cccc(C2NC(=S)Nc3cccc(F)c32)c1 (configuration not stated) | inactive | inactive |  | 
C/C1=C\[C@@H](C)C[C@@H](C)[C@@H](Cc2cnco2)OC(=O)/C(C)=C/[C@@H](C)C[C@@H](C)[C@@H](Cc2cnco2)OC1=O | inactive | inactive |  | 
CN(C)CCN(Cc1ccc(-c2ccc(CNCCc3ccccc3)cc2)cc1)C(=O)CCC1CCCC1 | inactive | inactive |  | 
CC1(CO)CC(O)[C@]2(C(=O)O)CCC34CC3(C=CC3[C@]5(C)C(CC[C@]34C)C(C)(CO)[C@@H](O)[C@H](O)[C@@H]5O)C2C1 (some centres not stated) | inactive | inactive |  | 
Nc1nc2c(c(N3CC[C@@H](N)C3)n1)CCCc1ccccc1-2 | inactive | inactive |  | 

SMILES | Potency [1] | Potency [2] | activity change, negative = inhibition [1] | activity change, negative = inhibition [2]
CCCCCCCCn1cc(CN(CC)CC)c2cc(-c3cnc(N)nc3)ccc21 | inactive | inactive |  | 
C[C@@H]1O[C@@H](O[C@H]2[C@H](OC(=O)[C@]34CCC(C)(C)C[C@H]3C3=CCC5[C@@]6(C)C[C@H](O)[C@H](O[C@@H]7O[C@H](CO)[C@@H](O)[C@H](O)[C@H]7O)[C@](CO)(C(=O)O)C6CC[C@@]5(C)[C@]3(C)C[C@H]4O)OC[C@H](O)[C@@H]2O)[C@H](O)[C@H](O)[C@H]1O[C@@H]1OC[C@@H](O)[C@H](O[C@@H]2OC[C@](O)(CO)[C@H]2O)[C@H]1O (some centres not stated) |  |  | 10.7% [at 19.1 µM] | 31.9% [at 10.7 µM]
COc1ccc(-c2csc(NC(=O)[C@H]3CCCCN3S(=O)(=O)c3ccc(C)cc3)n2)cc1 | inactive | inactive |  | 
CN1CCN(c2ccc(-c3cccc(CN4CCOCC4)c3)cc2NC(=O)c2c[nH]c(=O)cc2C(F)(F)F)CC1 | inactive | inactive |  | 
CC(=O)NC(C(=O)O[C@H]1CCC(C)(C)[C@@H]2CC=C3C(=O)OCC3(O)[C@@]12C)C(C)C (some centres not stated) | inactive | inactive |  | 
Nc1ncnc2c1c(-c1ccc(Cl)cc1)nn2-c1cccc(-c2cnnn2Cc2cccc(-c3ccccc3)c2)c1 | inactive | inactive |  | 
Cc1ccc(S(=O)(=O)NCc2ccc(C(=O)NCCN(Cc3ccccc3)C(C)C)cc2)cc1 | inactive | inactive |  | 
Fc1ccc(CN2CCC(Nc3ccc(C(F)(F)F)nn3)CC2)cc1F | inactive | inactive |  | 
CCN1CCN(Cc2ccc(C(=O)Nc3ccc(C)c(Oc4ccc5c(c4)CC(=O)N5)c3)cc2C(F)(F)F)CC1 | inactive | inactive |  | 
CN(C)Cc1ccc(-c2cnn3c(-c4cccc(NC(=O)c5cccc(C(F)(F)F)c5)c4)ccnc23)cc1 | inactive | inactive |  | 
C=CC1(C)CC(O)C(C(=C)C(=O)OC)C(O)C1C(=C)CO (configuration not stated) | inactive | inactive |  | 
COc1cccc(-c2cc(F)ccc2C2Cc3nc(N)nc(C)c3C(=O)N2)n1 (configuration not stated) | inactive | inactive |  | 
COc1cc(O)cc(/C=C/c2cccc(O)c2)c1 | inactive | inactive |  | 
COc1ccc(CNc2nc(N(CCO)CCO)nc3c2ncn3C(C)C)cc1 | inactive | inactive |  | 
COc1ccc(CN2CCN(C(=O)CCNC(=O)c3ccc(C(C)(C)C)cc3)CC2)cc1 | inactive | inactive |  | 
